# Test results reported in publication PMC4336329 (PLoS ONE, 2015).
# About 14,000 (4.5%) of roughly 310,000 compounds showed an effect of 50% or more. Effects have a minus sign here. Many of the other results were omitted from the sample, so strong results are more common in it than they were.
# Molecular target: human ether-à-go-go-related gene (hERG) potassium channel (human, UniProt Q12809)
# Experiment: primary screen, population patch clamp on CHO cells stably expressing hERG; higher = less effect of the substance
# 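Also: peak tail current of the secondary pulse compared with the same well before compound.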
# human ether-à-go-go-related gene (hERG) potassium channel, sequence (Q12809 whole entry, looked up): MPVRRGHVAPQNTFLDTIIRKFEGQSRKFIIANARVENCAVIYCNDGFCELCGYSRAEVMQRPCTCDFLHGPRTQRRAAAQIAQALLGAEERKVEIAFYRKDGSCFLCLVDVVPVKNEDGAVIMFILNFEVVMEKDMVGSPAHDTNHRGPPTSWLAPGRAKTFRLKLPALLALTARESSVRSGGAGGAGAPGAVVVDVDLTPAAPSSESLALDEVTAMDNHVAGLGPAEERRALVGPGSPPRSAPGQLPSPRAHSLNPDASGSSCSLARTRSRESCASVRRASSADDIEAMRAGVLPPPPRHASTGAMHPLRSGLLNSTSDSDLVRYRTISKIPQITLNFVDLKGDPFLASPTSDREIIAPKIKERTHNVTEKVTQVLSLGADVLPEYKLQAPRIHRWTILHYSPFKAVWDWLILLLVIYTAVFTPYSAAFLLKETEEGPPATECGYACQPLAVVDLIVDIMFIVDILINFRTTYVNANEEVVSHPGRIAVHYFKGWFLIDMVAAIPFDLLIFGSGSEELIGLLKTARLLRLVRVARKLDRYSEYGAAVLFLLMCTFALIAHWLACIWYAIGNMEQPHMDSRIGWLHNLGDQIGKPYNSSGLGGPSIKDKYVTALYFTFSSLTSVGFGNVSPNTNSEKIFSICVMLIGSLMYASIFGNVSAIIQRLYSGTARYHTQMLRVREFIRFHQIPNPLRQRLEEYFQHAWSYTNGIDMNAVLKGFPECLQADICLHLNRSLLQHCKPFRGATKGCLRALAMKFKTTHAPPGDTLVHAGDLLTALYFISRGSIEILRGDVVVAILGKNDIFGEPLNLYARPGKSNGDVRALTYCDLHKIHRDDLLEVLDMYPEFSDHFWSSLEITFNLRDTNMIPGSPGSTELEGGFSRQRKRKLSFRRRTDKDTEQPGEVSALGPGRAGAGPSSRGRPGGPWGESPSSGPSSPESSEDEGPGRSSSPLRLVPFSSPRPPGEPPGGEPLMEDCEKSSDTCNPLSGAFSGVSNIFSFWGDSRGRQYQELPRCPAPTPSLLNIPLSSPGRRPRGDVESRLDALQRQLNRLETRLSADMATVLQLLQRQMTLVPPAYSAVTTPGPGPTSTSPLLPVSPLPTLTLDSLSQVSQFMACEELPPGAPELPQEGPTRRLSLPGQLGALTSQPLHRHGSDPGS
row,SMILES,"hERG current change (%, negative = inhibition) at 10uM [%]"
1,O=C(CN1CCN(CC(=O)Nc2ccccc2Cl)CC1)Nc1ccc(F)c(F)c1,-78.2
2,Cc1cc(C)c(NC(=O)C2CCCN2CCO)c(C)c1 (centres unmarked),-14.5
3,Clc1cccc(Cc2ccc(Cl)nn2)c1,-3.46
4,COc1ccccc1NC(=O)C(=O)NCc1ccncc1,-5.14
5,CCCc1[nH]nc2c1C(c1ccsc1)C(C#N)=C(N)O2 (centres unmarked),-7.53
6,O=C(CCN1CCN(c2ccccc2)CC1)Nc1ccccc1,-22.9
7,O=C(NCCc1ccccc1)c1ccc2nc3cc(Cl)ccc3c(=O)n2c1,14.1
8,CCN(CCCNC(=O)CCC(=O)N1CCOc2ccccc21)Cc1ccccc1,-62.5
9,Cc1ccc2c(c1)[nH]c1c(N3CCN(Cc4ccccc4)CC3)ncnc12,-24.5
10,CCc1ccc(NC(=O)Cn2c(=O)n(CCC(=O)NC3CCN(Cc4ccccc4)CC3)c(=O)c3ccccc32)cc1,1.83
11,COCCN1C(=O)N[C@@H](c2ccccc2)[C@@H](C(=O)OC)[C@H]1C,2.28
12,Fc1ccc(NC(=S)N/N=C/c2ccc(F)c(F)c2)c(F)c1,13
13,C=CCn1c(SCC(=O)Nc2ccc(C(=O)OCC)cc2)nnc1-c1cccs1,16.7
14,CCN1CCN(C(=O)CN(c2cc(OC)ccc2OC)S(C)(=O)=O)CC1,16.2
15,CSc1ccc(CCNC(=O)c2cc(-c3ccccc3)c(N3CCOCC3)s2)cc1,-1.02
16,CCc1c(C)nc2ncnn2c1Nc1ccccc1C,-34.1

row,SMILES,"hERG current change (%, negative = inhibition) at 10uM [%]"
1,COc1nc(-c2ccccc2)ccc1-c1noc(C)n1,-5.52
2,COCCN1CCN(C(=O)c2ccc3c(c2)S(=O)(=O)c2ccccc2C3=O)CC1,-1.17
3,COc1ccc(NC(=O)NC2CCCc3ccccc32)c(OC)c1 (centres unmarked),13.3
4,O=C(C(=O)N1CCOCC1)c1cn(Cc2ccc(F)cc2)c2ccccc12,-32
5,CC(=O)Nc1cc(C(=O)N2CCc3ccccc3C2)ccc1Sc1ccc(C)cc1,-53.6
6,CCOc1ccc(NC(=O)CN2CCC(n3cnc4cc(F)ccc43)CC2)cc1,-74.3
7,COc1ccc(C(=O)NCc2ccccc2CN2CCCC2)cc1S(=O)(=O)Nc1ccc(C)cc1,-57.9
8,COC(=O)c1cc(-c2cccc([N+](=O)[O-])c2)c2c(=O)[nH]c(=O)n(C)c2n1,6.48
9,COc1ccccc1-n1c(=O)[nH]c2c(C(N)=O)nc(CC(C)C)nc21,5.01
10,Clc1cc(Br)ccc1OCCN1CCOCC1.O=C(O)C(=O)O,-2.95
11,Nc1ccc(N=Nc2ccccc2)c2cccnc12,17.2
12,Cc1occc1C(=O)n1nnc2ccccc21,-7.48
13,Cc1sc2nc(CN3CCCCC3)nc(Nc3ccc4c(c3)OCCO4)c2c1C,-85.8
14,COC(=O)c1c(NC(=O)CSc2nnnn2-c2ccccc2)sc2c1CCC(C(C)(C)C)C2 (centres unmarked),-1.38
15,CC(C)C[C@H]1CN=C(N(C)C)N1CCCCc1ccccc1,-64.7
16,CCCC(c1nnnn1Cc1ccco1)N1CCN(C(=O)c2ccco2)CC1.Cl (centres unmarked),-11.8
